# Several values for one entry are separate records, joined by “and”; a condition that tells them apart may be missing. Equal entries are not always repeated. Inconclusive results are not listed. Values without a mark were called inactive. Activity calls are given as the source filed them. Calls come from the whole dose curve; as a rule, active = well fitted inhibition curve with a large enough effect; inconclusive = small, poorly fitted or top-dose-only effect; inactive = flat fitted curve, though single readings scatter.
# Biological target: Dual specificity tyrosine-phosphorylation-regulated kinase 1A (Homo sapiens) (UniProt Q13627)
# Assay: Assay for Inhibitors of Dual-Specificity Tyrosine-(Y)-Phosphorylation Regulated Kinase 1A (Kinase-Glo assay): round 2 SAR
# Settings: recombinant DYRK1A, Kinase-Glo ATP depletion luminescence; series mostly up to 76.9 µM; activity, negative = inhibition: at the top concentration
# Text: NIH Molecular Libraries Probe Production Centers Network [MLPCN] NIH Chemical Genomics Center [NCGC] MLPCN Grant: 1R03MH084827-01 PI Name: Tom Misteli NCGC Assay Overview: The CMGC group of protein kinases which includes CDK-like kinases (Clk) and Dyks are essential kinases found in all eukaryotes. Clks have been implicated to play a role in the regulation of alternative splicing; while Dyrks, in particular over expression of Dyrk1A, has been linked to diseases as Down syndrome (DS; OMIM 190685) and Alzheimer disease (AD; OMIM 104300). Among the members of the CMGC group, the Clks and the Dyrks are very closely related therefore to determine validity and selectivity of an active compound observed in the CLK4 qHTS screen (AID:1770), a bioluminescent counter-screen against Dyrk1A was developed. In addition, potent and selective compounds against Dyrk1A were identified to further assess the role of this enzyme in DS and AD. Dyrk1A (Invitrogen, cat # PV3785) was assayed using ATP and DYRKtide (AnaSpec, cat# 62698) as substrates. Promega Kinase-Glo (cat# V6712) technology was used to detect the residual ATP following kinetic reaction. The Kinase-Glo Plus contains Ultra-Glo [5] luciferase and D-luciferin which generates a bioluminescence signal from the remaining ATP. No enzyme and harmine (Sigma, cat # 286044-1G), a compound shown to inhibit Dyrks were used as a positive control; while DMSO treatment was used as a negative control.
# NCGC Assay Protocol Summary: Two uL/well of substrate solution (8uM Dyrktide, 2uM ATP, 25mM Tris-HCl pH 7.5, 10mM MgCl2 , 0.5mM EGTA, 5mM cystein, 0.01% Triton X-100 final concentration) was dispensed into 1536-well assay plates (Greiner, solid white, medium-binding plates) with Aurora Discovery BioRAPTR Flying Reagent Dispenser (FRD, Beckton-Dickenson). Compound solution (23 nL) was transferred to the assay plate using Kalypsys pin tool equipped with a 1536-pin tool. One uL/well enzyme solution (5nM Dyrk1A, 25mM Tris-HCl pH7.5, 10mM MgCl2, 0.5mM EGTA, 5mM cystein, 0.01% Triton X-100 final concentration) was then added using FRD yielding a total kinase reaction volume of 3uL/well. After 2 hours of room temperature incubation, 3uL Kinase-Glo detection reagent was added for a final assay volume of 6uL/well. The plates were spun for 30 seconds (1000 rpm) and incubated at ambient temperature for 2 minutes followed by a luminescence read using Perkin Elmer ViewLux plate reader at 3 seconds exposure time and 2x binning.
Structure (SMILES),Potency,"activity, negative = inhibition [%]"
Cc1ccsc1CN(C)c1ncnc2ccc(-c3ccc(COC(=O)N(C)C)o3)cc12,9.23 µM (active),–
O=C(O)c1ccc(-c2ccc3ncnc(N4CCOCC4)c3c2)o1,26 µM (active),–
Cn1cncc1CNc1ncnc2ccc(-c3ccc4c(c3)OCO4)cc12,0.463 µM (active),–
COc1cccc(-c2ccc3ncnc(NCc4ccc5c(c4)OCO5)c3c2)c1,9.23 µM (active),–
CC(=O)c1ccc(-c2ccc3ncnc(NCc4ccc(C)o4)c3c2)o1,5.82 µM (active),–
Cc1cccc(CNc2ncnc3ccc(-c4ccc5c(c4)OCCO5)cc23)c1,3.68 µM (active),–
Cc1ccc(CN(C)c2ncnc3ccc(-c4ccc(CO)o4)cc23)o1,0.823 µM (active),–
Cc1csc(CNc2ncnc3cc(-c4ccc5c(c4)OCO5)ccc23)n1,29.2 µM (active),–
Cc1cccc(-c2ccc3ncnc(NCc4cccs4)c3c2)c1,18.4 µM (active),–
Cc1ccsc1CN(C)c1ncnc2ccc(-c3ccc([C@@H](C)O)o3)cc12,3.68 µM (active) and 1.46 µM (active) and 1.04 µM (active),–
COc1cccc(-c2ccc3ncnc(NCc4cccc(C)c4)c3c2)c1,8.23 µM (active),–
Cc1csc(CNc2ncnc3ccc(-c4ccc(C(C)O)o4)cc23)n1 (stereo not given),26 µM (active),–
Cn1ccc2cc(-c3ccc4ncnc(NCc5ccc6c(c5)OCO6)c4c3)ccc21,–,-10.9
c1csc(CNc2ncnc3ccc(-c4ccc5c(c4)OCO5)cc23)c1,0.184 µM (active),–
c1cncc(CNc2ncnc3ccc(-c4ccoc4)cc23)c1,9.23 µM (active),–
Cc1csc(CNc2ncnc3ccc(-c4ccc5c(c4)OCO5)cc23)c1,0.463 µM (active),–
c1cncc(-c2ccc3ncnc(NCc4cccs4)c3c2)c1,23.2 µM (active),–
CN(CCc1ccco1)c1ncnc2ccc(-c3ccc4c(c3)OCO4)cc12,0.292 µM (active),–
CCNC(=O)c1ccc(-c2ccc3ncnc(NCCc4cnc[nH]4)c3c2)o1,11.6 µM (active),–
CCCNc1ncnc2ccc(-c3ccc4c(c3)OCO4)cc12,0.184 µM (active),–

Structure (SMILES),Potency,"activity, negative = inhibition [%]"
Fc1cccc(CNc2ncnc3ccc(-c4ccc5c(c4)OCO5)cc23)c1,0.463 µM (active),–
CN(CC1CCCCC1)c1ncnc2ccc(-c3ccc4c(c3)OCO4)cc12,0.26 µM (active),–
O=C(O)c1ccc(-c2ccc3ncnc(NCc4nccs4)c3c2)o1,18.4 µM (active),–
Cn1ccc2cc(-c3ccc4ncnc(NCc5cccc(F)c5)c4c3)ccc21,–,-5.48
Cc1csc(CNc2ncnc3ccc(-c4ccc5c(c4)OCCO5)cc23)c1,1.64 µM (active),–
c1csc(CNc2ncnc3cc(-c4ccc5c(c4)OCO5)ccc23)c1,26 µM (active),–
COc1cccc(Nc2ncc3ncc(=O)n(C)c3n2)c1,11.6 µM (active),–
COc1cccc(-c2ccc3ncnc(NCc4cccc(F)c4)c3c2)c1,4.63 µM (active),–
Cc1cccc(CNc2ncnc3ccc(-c4ccoc4)cc23)c1,3.68 µM (active),–
CCNC(=O)c1ccc(-c2ccc3ncnc(NCc4ccc(C)o4)c3c2)o1,9.23 µM (active),–
CN(Cc1ccco1)c1ncnc2ccc(-c3ccoc3)cc12,0.207 µM (active),–
Cc1nc(CCN(C)c2ncnc3ccc(-c4ccc5c(c4)OCO5)cc23)cs1,0.654 µM (active),–
O=C(O)c1ccc(-c2ccc3ncnc(NCC4CCCO4)c3c2)o1 (stereo not given),23.2 µM (active),–
Clc1ccccc1-c1ccc2ncnc(NCc3cccs3)c2c1,6.54 µM (active),–
c1nc(NCc2ccc3c(c2)OCO3)c2cc(-c3ccoc3)ccc2n1,18.4 µM (active),–
Cc1nc(C(C)N(C)c2ncnc3ccc(-c4ccc5c(c4)OCO5)cc23)cs1 (stereo not given),29.2 µM (active),–
CC(O)c1ccc(-c2ccc3ncnc(N4CCOCC4)c3c2)o1 (stereo not given),23.2 µM (active),–
Cc1ccc(CNc2ncnc3cc(-c4ccc5c(c4)OCO5)ccc23)o1,23.2 µM (active),–
Cc1cccc(-c2ccc3ncnc(NCc4cccc(F)c4)c3c2)c1,13 µM (active),–
Clc1cccc(-c2ccc3ncnc(NCc4cccnc4)c3c2)c1,18.4 µM (active),–
